Hit rate of the full screen: of about 68,000 compounds, about 60 (0.09%) were called active. The call rests on the fitted dose curve; in most records, active means well fitted curve in the direction sought with a large enough effect; inconclusive means small, poorly fitted or top-dose-only effect; inactive means flat fitted curve, though single readings scatter. The list is a sample of the results. Where a SMILES comes first, the peptide text is derived from it. The star is where a group is joined. Bz = O=C(c1ccccc1)*
assay: qHTS Assay for Epigenetic Modulators; conditions: mouse C127i GFP locus derepression, cytometry, 30 h; series mostly up to 46.1 µM; GFP derepression (activation): at the top concentration; further: % of control where 0% means no effect
Text: NIH Molecular Libraries Screening Centers Network [MLSCN] NIH Chemical Genomics Center [NCGC] MLSCN Grant: 1 X01 MH079860-01 Assay Provider: Elisabeth D. Martinez, University of Texas SW Medical Center NCGC Assay Overview: The Locus Derepression assay detects the derepression of a GFP reporter that is stably integrated in a region of the genome of murine c127i mammary cells that is presumably silenced. GFP transcription in this construct is controlled by a CMV promoter, which normally is strong and constitutively active. However, this line was selected for lack of constitutive expression of the GFP protein. GFP production can be induced by incubating the cells with histone deacetylase or DNA methyltransferase inhibitors. Compounds that cause derepression of the locus to express GFP are identified by enumerating GFP positive cells using a laser-scanning microplate cytometer. For further details of this screen and follow-up characterization, see R.L. Johnson, W. Huang, A. Jadhav, C.P. Austin, J. Inglese, E.D. Martinez, A Quantitative High-Throughput Screen Identifies Potential Epigenetic Modulators of Gene Expression, Analytical Biochemistry (2008) 375(2):237-48.
NCGC Assay Protocol Summary: Two hundred and fifty cells in 5 uL per well were dispensed into black, clear-bottom 1536-well plates. Twenty-three nL compound was transferred to the assay plate and cells were incubated 30 hours at 37 C. Medium was removed, cells were washed two times with PBS, and GFP-positive cells were enumerated as fluorescent objects between the sizes of 20 to 120 um width and depth using an Acumen Explorer. Keywords: NIH Roadmap, MLSCN, MLI, MLSMR, qHTS, NCGC, qHTS, HDAC, DNMT, HAT, DNA methyltransferases, histone acetyl transferases, histone deacetylases

GFP derepression (activation), inactive:
Clc1ccc(C(c2ccc(Cl)cc2)n2cc[n+](C[C@@H](OCc3ccc(Cl)cc3Cl)c3ccc(Cl)cc3Cl)c2)cc1 -1.1%, C=CCSC1=C(C#N)C(c2cc(Br)c(O)c(OC)c2)CC(=O)N1 (stereo not drawn) -3.4%, CN(C)CCSS(=O)(=O)O 0.1% [at 9.22 µM], CC(NC(=O)CSc1nc2c(cc1C#N)CN(C)CC2)c1ccccc1 (stereo not drawn) 2.2% [at 20.6 µM], CCNC(=O)CN(c1ccc(C)cc1)S(=O)(=O)c1ccc(SC)cc1 -1.5%, CC(=O)c1sc2nc(SCC(=O)N3CCCCC3)[nH]c(=O)c2c1C 4.5%, Cn1cccc1C1(C(F)(F)F)NCCNC1=O (stereo not drawn) 2.1%, CCOC(=O)N1CCN(C(=O)c2nn(-c3ccc(C)cc3)c(=O)c3c2c2ccccc2n3C)CC1 5%, COc1ccccc1CNC(=O)CCCNS(=O)(=O)c1cccc2nsnc12 1.8%, O=C(c1ccc(O)cc1)c1ccc(C(=O)O)c(C(=O)O)c1 2.1%, CCOC(=O)CNC(=O)CSc1nnnn1-c1cc(C)ccc1C 0%, COc1ccc(S(=O)(=O)Nc2c(C)n(C)n(-c3ccccc3)c2=O)cc1 2%, COc1ccc(C(C(O)C(=O)c2c[nH]c3ccccc23)N2CCN(c3ccccc3)CC2)cc1 (stereo not drawn) -2.9%, Cn1c(=O)[nH]c(=O)c2c1nc(N(CCO)Cc1ccccc1)n2Cc1ccccc1Cl -6.5% [at 20.6 µM], Cn1c(=O)cc(SCC(=O)N2CCN(C(=O)c3ccco3)CC2)c2ccccc21 -2%, COc1ccc(OC)c(CNC(=O)C2CCCN(c3nc4ccccc4o3)C2)c1 (stereo not drawn) 2.1%, Cn1cc(-c2nc3cnc(N4CCNCC4)nc3n(CCC#N)c2=O)c2ccccc21 7.6% [at 9.22 µM], CCOCCc1c(O)nc(SCC(=O)NCc2ccco2)[nH]c1=O 0.3%, N#CC(C(N)=O)=C1CCC2(CC1)OCCCCO2 -1%, COC(=O)c1ccc(C2NC(=O)NC(C)=C2C(=O)N(C)C)cc1 (stereo not drawn) -1.1%, CCn1c2c(c3ccc(OC)cc31)CCCC2=O 0%, COc1ccc(S(=O)(=O)NC(CC(=O)NCc2ccccc2OC)c2ccco2)cc1 (stereo not drawn) -1%, O=C(NC(Cc1ccccc1)C(=O)N1CCCC1C(=O)O)c1ccccc1 (stereo not drawn) (Bz-Phe-Pro-OH; configuration not given here) 3.4%, Cc1nc2cnc(Oc3cccc(Cl)c3)nc2n(C2CC2)c1=O -2.7% [at 9.22 µM], C[C@H]1O[C@@H](CC(=O)O)Cc2c1c(O)c1c(O)cc(-c3cc(=O)c4c(=O)c5c(c(=O)c=4c3=O)C[C@H](CC(=O)O)O[C@@H]5C)c(O)c1c2O 10.3% [at 9.22 µM], CNc1cc(-c2c(C)noc2C)ncn1 0% [at 9.22 µM], O=C(c1c(Cl)nc2sccn12)N1CCCc2ccccc21 4.2%, Cc1ccc2[nH]c(=O)c(-c3nc4c(C)cccn4c3NCc3ccco3)cc2c1 -0.1%, COc1ccc(CNc2ncncc2-c2ccccc2C)c(OC)c1 0% [at 9.22 µM], CCOC(=O)c1[nH]c2ccccc2c1N=C(C)N(CC)CC 0% [at 20.6 µM], Fc1ccc(Cn2nnnc2C(c2cccs2)N2CCCCCC2)cc1 (stereo not drawn) 1.3%, COc1ccc2[nH]c(=O)c(CN(CC3CCCO3)C(=O)Nc3ccccc3)cc2c1 (stereo not drawn) 3.4%, COc1ccc2[nH]cc(CCNc3ncnc4ccc(-c5ccccc5CN(C)C)cc34)c2c1 -5.2% [at 9.22 µM]
